The text below walks through data of PubChem BioAssay (EPA / NIEHS).

Details in all cases: mRNA level, 48 h; actives raise or lower the signal
Read-out in assay [1]: ABC Transporter (ABCB1), ABCB1 (gene 5243)
The experiment in a line: LTEA_HepaRG_ABCB1: Life Technologies and Expression Analysis (LTEA) Assay for ABC Transporter (ABCB1) using HepaRG (AID 2283460). Summed up:
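Human liver HepaRG line treated 48 h with up to 100 uM compound (eight half-log points, 0.5% DMSO); ABCB1 mRNA change fitted bidirectionally against DMSO controls.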

Read-out in assay [2]: growth arrest and DNA damage 45 (GADD45B), GADD45B (gene 4616)
Kind of assay: LTEA_HepaRG_GADD45B: Life Technologies and Expression Analysis (LTEA) Assay for growth arrest and DNA damage 45 (GADD45B) using HepaRG (AID 2283461). Summed up:
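Transcript level quantified by Fluidigm TaqMan qRT-PCR with three housekeeping genes for normalization, analyzed for up- or down-regulation against 0.5% DMSO. HepaRG cultures dosed 48 h at eight half-log concentrations up to 100 uM, duplicates.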

Read-out in assay [3]: ABC Transporter (ABCC3), ABCC3 (gene 8714)
Kind of assay: LTEA_HepaRG_ABCC3: Life Technologies and Expression Analysis (LTEA) Assay for ABC Transporter (ABCC3) using HepaRG (AID 2283462). Summed up: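 Transcript level by TaqMan qRT-PCR, normalised to three housekeeping genes, fitted in both directions relative to vehicle. Chemicals tested in duplicate at eight half-log concentrations up to 100 uM for 48 h on HepaRG cells (0.5% DMSO).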

Read-out in assay [4]: ABC Transporter (ABCC2), ABCC2 (gene 1244)
The experiment in a line: LTEA_HepaRG_ABCC2: Life Technologies and Expression Analysis (LTEA) Assay for ABC Transporter (ABCC2) using HepaRG (AID 2283464). Summed up:
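Endpoint is ABCC2 transcript level from qRT-PCR, normalized to three housekeeping genes and fitted bidirectionally relative to DMSO. Human HepaRG cells received test chemical for 48 h at up to 100 uM (8 points, half-log steps, 0.5% DMSO), duplicate wells.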

Read-out in assay [5]: Broad substrate specificity ATP-binding cassette transporter ABCG2 (Homo sapiens) (UniProt Q9UNQ0)
Kind of assay: LTEA_HepaRG_ABCG2: Life Technologies and Expression Analysis (LTEA) Assay for ABC Transporter (ABCG2) using HepaRG (AID 2283465). The essentials:
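Gene expression of ABCG2 in HepaRG liver cells is quantified by qRT-PCR following 48 h exposure across an eight-point series topping at 100 uM. Values come from bidirectional fitting relative to DMSO vehicle.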

Read-out in assay [6]: ATP-citrate lyase (ACLY), ACLY (gene 47)
The experiment in a line: LTEA_HepaRG_ACLY: Life Technologies and Expression Analysis (LTEA) Assay for ATP-citrate lyase (ACLY) using HepaRG (AID 2283466). Summed up:
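ACLY expression changes in human HepaRG liver cells are quantified by qRT-PCR after 48 h exposure to test chemicals (maximum 100 uM, half-log steps). Values are fitted in both directions relative to 0.5% DMSO vehicle.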

Read-out in assay [7]: Peroxisomal acyl-coenzyme A oxidase 1 (ACOX1) gene, ACOX1 (gene 51)
The experiment in a line: LTEA_HepaRG_ACOX1: Life Technologies and Expression Analysis (LTEA) Assay for Peroxisomal acyl-coenzyme A oxidase 1 (ACOX1) gene using HepaRG (AID 2283467). The essentials:
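Human HepaRG hepatic cultures, 48 h treatment with test chemicals up to 100 uM. ACOX1 expression read by qRT-PCR relative to 0.5% DMSO vehicle.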

Read-out in assay [8]: Alkaline Phosphatase, Placental (ALPP) gene, ALPP (gene 250)
The experiment in a line: LTEA_HepaRG_ALPP: Life Technologies and Expression Analysis (LTEA) Assay for Alkaline Phosphatase, Placental (ALPP) gene using HepaRG (AID 2283468).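 On AC50: differentiated human HepaRG liver cells in serum-free induction medium.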 The essentials: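 ALPP transcript level, measured by qRT-PCR and normalized to three housekeeping genes (ACTB, GAPDH, POLR2A), after 48 h dosing of differentiated HepaRG in serum-free induction medium. Top concentration 100 uM with half-log dilutions (8 points, 0.5% DMSO, duplicates); bidirectional fitting relative to DMSO.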

Read-out in assay [9]: Bcl-2 (BAD) gene, BAD (gene 572)
Kind of assay: LTEA_HepaRG_BAD: Life Technologies and Expression Analysis (LTEA) Assay for Bcl-2 (BAD) gene using HepaRG (AID 2283469). Summed up: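 Activity values reflect up- or down-regulation of BAD mRNA in human HepaRG hepatic cells treated 48 h in serum-free medium, with eight-point half-log dosing capped at 100 uM and 0.5% DMSO vehicle.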

Read-out in assay [10]: Bcl-2 (BAX) gene, BAX (gene 581)
Kind of assay: LTEA_HepaRG_BAX: Life Technologies and Expression Analysis (LTEA) Assay for Bcl-2 (BAX) gene using HepaRG (AID 2283470). The essentials: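 Gene expression measured by Fluidigm qRT-PCR with three housekeeping genes for normalisation. HepaRG cells, plated 48 h beforehand, treated 48 h at up to 100 uM (8-point, half-log) in 0.5% DMSO. Bidirectional fitting versus DMSO.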

Read-out in assay [11]: adenosine kinase (ADK) gene, ADK (gene 132)
Kind of assay: LTEA_HepaRG_ADK: Life Technologies and Expression Analysis (LTEA) Assay for adenosine kinase (ADK) gene using HepaRG (AID 2283471). The essentials:
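ADK expression quantified by qRT-PCR, normalised to three housekeeping genes, after 48 h exposure of HepaRG cells to eight concentrations (top 100 uM, half-log steps, duplicate, 0.5% DMSO). Up- or down-regulation fitted relative to vehicle.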

Read-out in assay [12]: Alpha-fetoprotein (AFP) gene, AFP (gene 174)
Kind of assay: LTEA_HepaRG_AFP: Life Technologies and Expression Analysis (LTEA) Assay for Alpha-fetoprotein (AFP) gene using HepaRG (AID 2283472). The essentials: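 AFP transcript measured by TaqMan qRT-PCR with three housekeeping genes for normalization, after 48 h chemical treatment of HepaRG cells (top 100 uM, half-log steps, 0.5% DMSO). Gain or loss fitted against vehicle.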

Read-out in the next assay: BCL2L11 (gene 10018)
Kind of assay: LTEA_HepaRG_BCL2L11: Life Technologies and Expression Analysis (LTEA) Assay for Bcl-2 (BCL2L11) gene using HepaRG (AID 2283473). The essentials: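 BCL2L11 transcript levels are measured by Fluidigm qRT-PCR, normalized to three housekeeping genes. HepaRG cultures were plated 48 h, then treated 48 h with test chemical (top 100 uM, half-log, 0.5% DMSO vehicle); curves were fitted bidirectionally against DMSO.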

Read-out in assay [13]: Apolipoprotein A-V (APOA5) gene, APOA5 (gene 116519)
Kind of assay: LTEA_HepaRG_APOA5: Life Technologies and Expression Analysis (LTEA) Assay for Apolipoprotein A-V (APOA5) gene using HepaRG (AID 2283474). The essentials: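 APOA5 transcript levels were quantified by qRT-PCR, normalized to three housekeeping genes, after 48 h chemical treatment of HepaRG cells (8 points, 100 uM maximum, half-log steps, 0.5% DMSO). Curves fitted in both directions against vehicle.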

Read-out in assay [14]: Apoptosis regulator Bcl-2 (Homo sapiens) (UniProt P10415)
Kind of assay: LTEA_HepaRG_BCL2: Life Technologies and Expression Analysis (LTEA) Assay for Bcl-2 gene using HepaRG (AID 2283475). The essentials: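 qRT-PCR of BCL2 transcript, normalized to three housekeeping genes (ACTB, GAPDH, POLR2A), after 48 h chemical exposure of HepaRG cells; concentrations top 100 uM with half-log dilutions, 0.5% DMSO vehicle, duplicates; changes up or down fitted relative to vehicle.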

Read-out in assay [15]: Bcl-2 (BID) gene, BID (gene 637)
The experiment in a line: LTEA_HepaRG_BID: Life Technologies and Expression Analysis (LTEA) Assay for Bcl-2 (BID) gene using HepaRG (AID 2283476). Summed up:
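Duplicate 48 h treatments of HepaRG cells in serum-free induction medium spanned 100 uM downward in half-log steps, 0.5% DMSO. Transcript change quantified by qRT-PCR against three housekeeping genes, fitted up or down versus DMSO.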

Read-out in a further assay: Caspase-3 (Homo sapiens) (UniProt P42574)
The experiment in a line: LTEA_HepaRG_CASP3: Life Technologies and Expression Analysis (LTEA) Assay for cysteine-aspartic acid protease (CASP3) using HepaRG (AID 2283477). The essentials: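 Expression of CASP3 was quantified by TaqMan qRT-PCR against three housekeeping genes (ACTB, GAPDH, POLR2A), bidirectionally versus 0.5% DMSO. HepaRG cultures received compounds in duplicate, top 100 uM with half-log steps, for 48 h in serum-free induction medium.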

Read-out in assay [16]: Cytochrome P450 (CYP24A1), CYP24A1 (gene 1591)
Kind of assay: LTEA_HepaRG_CYP24A1: Life Technologies and Expression Analysis (LTEA) Assay for Cytochrome P450 (CYP24A1) using HepaRG (AID 2283478). The essentials:
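mRNA of CYP24A1 quantified by TaqMan qRT-PCR (ACTB/GAPDH/POLR2A normalization) after 48 h chemical exposure of HepaRG cells, top concentration 100 uM, half-log steps, 0.5% DMSO vehicle, duplicates. Curves fitted bidirectionally against DMSO baseline.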

Read-out in assay [17]: Cytochrome P450 (CYP1A2), CYP1A2 (gene 1544)
The experiment in a line: LTEA_HepaRG_CYP1A2: Life Technologies and Expression Analysis (LTEA) Assay for Cytochrome P450 (CYP1A2) using HepaRG (AID 2283479). The essentials:
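CYP1A2 transcript measured by TaqMan qRT-PCR against three housekeeping genes after 48-hour chemical exposure of HepaRG cells. Eight-point half-log series topping at 100 uM in 0.5% DMSO, duplicates; gain or loss fitted relative to vehicle.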

Active and inactive are the calls of the source. How the source made its calls: active means hit-call score of the fitted dose curve at least 0.9, where 1 is the maximum; inactive means score below 0.9.

Chain of Broad substrate specificity ATP-binding cassette transporter ABCG2 (Homo sapiens) (Q9UNQ0 whole entry, looked up): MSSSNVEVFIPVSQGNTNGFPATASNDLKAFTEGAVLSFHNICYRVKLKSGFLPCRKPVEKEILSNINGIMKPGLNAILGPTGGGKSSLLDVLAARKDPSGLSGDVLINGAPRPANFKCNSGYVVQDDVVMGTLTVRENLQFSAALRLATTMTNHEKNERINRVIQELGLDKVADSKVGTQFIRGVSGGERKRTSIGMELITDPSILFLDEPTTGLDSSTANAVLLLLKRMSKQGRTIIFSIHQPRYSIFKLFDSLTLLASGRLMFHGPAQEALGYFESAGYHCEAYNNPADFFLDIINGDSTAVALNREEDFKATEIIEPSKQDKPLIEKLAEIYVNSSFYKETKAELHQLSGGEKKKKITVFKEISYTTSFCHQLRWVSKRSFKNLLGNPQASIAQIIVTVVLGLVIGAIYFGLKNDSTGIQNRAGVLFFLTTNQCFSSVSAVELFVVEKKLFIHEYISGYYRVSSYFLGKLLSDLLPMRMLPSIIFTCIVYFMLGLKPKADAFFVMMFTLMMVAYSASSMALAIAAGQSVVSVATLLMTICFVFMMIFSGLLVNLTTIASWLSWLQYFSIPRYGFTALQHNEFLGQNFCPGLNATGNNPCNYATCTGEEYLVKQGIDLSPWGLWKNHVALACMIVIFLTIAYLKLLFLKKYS
Chain of Caspase-3 (Homo sapiens) (P42574 whole entry, looked up): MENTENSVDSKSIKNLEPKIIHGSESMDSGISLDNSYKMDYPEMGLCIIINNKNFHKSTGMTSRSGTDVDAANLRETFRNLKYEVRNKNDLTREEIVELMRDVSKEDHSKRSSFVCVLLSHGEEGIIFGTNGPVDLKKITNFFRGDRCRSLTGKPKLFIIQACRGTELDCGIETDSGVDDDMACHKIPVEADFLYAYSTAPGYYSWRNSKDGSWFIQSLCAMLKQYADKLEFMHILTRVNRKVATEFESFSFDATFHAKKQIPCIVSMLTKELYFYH
Chain of Apoptosis regulator Bcl-2 (Homo sapiens) (P10415 whole entry, looked up): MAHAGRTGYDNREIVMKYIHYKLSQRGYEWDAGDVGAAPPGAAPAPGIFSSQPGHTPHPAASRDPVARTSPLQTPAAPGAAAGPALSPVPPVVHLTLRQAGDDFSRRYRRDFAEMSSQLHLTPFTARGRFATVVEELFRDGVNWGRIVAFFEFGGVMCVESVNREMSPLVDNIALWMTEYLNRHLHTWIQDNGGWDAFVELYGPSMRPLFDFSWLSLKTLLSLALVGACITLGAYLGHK

`CN(C)C(=O)Cl`: the molecule was called inactive in assay [1], in [2], in [3], in assay [4], in assay [5] and in assay [6]. Further, the molecule was called inactive in [7], in [8], in [9], in assay [10], in assay [11] and in assay [12]. In addition, the outcome (with BCL2L11 (gene 10018); in [13]; in assay [14]; in assay [15]; with Caspase-3 (Homo sapiens); in assay [16]) was inactive. Further, the molecule was called inactive in [17].
Consider `Cc1cccc(N)c1`, for which the result in assay [1], in assay [2], in assay [3], in assay [4], in assay [5] and in [6] was inactive. Moreover, the result in assay [7], in [8], in assay [9], in assay [10], in assay [11] and in assay [12] was inactive. For the same molecule, the molecule was called inactive (with BCL2L11 (gene 10018); in [13]; in [14]; in [15]; with Caspase-3 (Homo sapiens); in [16]). The AC50 in assay [17] was 50.2 µM (active).
On to `CCNc1nc(Cl)nc(NC(C)(C)C)n1`, for which the AC50 in [1] is 7.02 µM (active); in assay [4], 4.01 µM (active); in assay [8], 9.92 µM (active); in [17], 32.1 µM (active). The outcome in assay [2], in assay [3], in [5], in assay [6], in assay [7] and in assay [9] was inactive. Also, the outcome (in [10]; in assay [11]; in assay [12]; in the assay with BCL2L11 (gene 10018); in assay [13]; in assay [14]) was inactive. The molecule was called inactive (in assay [15]; with Caspase-3 (Homo sapiens); in [16]).
`COCCOCCO`: the call in assay [1], in [2], in assay [3], in [4], in assay [5] and in [6] was inactive. Besides, the call in assay [7], in assay [8], in assay [9], in assay [10], in assay [11] and in assay [12] was inactive. Moreover, the result (with BCL2L11 (gene 10018); in assay [13]; in assay [14]; in assay [15]; with Caspase-3 (Homo sapiens); in assay [16]) was inactive. In assay [17], the molecule was classed as inactive.
In the case of `ClC(Cl)(Cl)c1ccccc1`, the molecule was called inactive in assay [1], in assay [2], in assay [3], in [4], in assay [5] and in [6]. Also, the molecule was classed as inactive in assay [7], in [8], in assay [9], in [10], in assay [11] and in [12]. Moreover, the call (in the assay with BCL2L11 (gene 10018); in assay [13]; in [14]; in [15]; in the assay with Caspase-3 (Homo sapiens); in assay [16]) was inactive. Further, the outcome in [17] was inactive.
`c1cc2c3c(cccc3c1)CC2`: the call in [1], in assay [2], in assay [3], in assay [4], in assay [5] and in [6] was inactive. The outcome in assay [7], in assay [8], in [9], in assay [10], in [11] and in [12] was inactive. Besides, the outcome (with BCL2L11 (gene 10018); in [13]; in assay [14]; in assay [15]; in the assay with Caspase-3 (Homo sapiens); in assay [16]) was inactive. The molecule was classed as inactive in [17].

A word on the AC50: it is the midpoint of the concentration-response curve, whichever way the signal moves.
